# Source: PubChem BioAssay
# Several values for one entry are separate records, joined by “and”; a condition that tells them apart may be missing. Equal entries are not always repeated. For part of these data: Results with a measured potency or affinity are listed apart. Activity calls are given as the source filed them.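 Rule for the calls, unless noted: active = thallium flux through the channel raised or lowered by more than 3 SD from vehicle-only wells, actives on both sides; inactive = the rest.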
# Assays:
# [1] = polyglutamine-triggered caspase-3 activation inhibitors, cell-based (AID 1583); settings: polyglutamine-induced caspase-3 activation, cell assay; stronger effect = higher value;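 tested at 10 µM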
# [2] = suppressors of polyQ aggregation in yeast, 75Q-TubU reporter (AID 1593); settings: Yeast 75Q polyglutamine aggregation reporter
# [3] = rescue of polyQ-huntingtin neuronal dysfunction in worms, whole organism, C. elegans mechanosensory neurons, N-terminal huntingtin (AID 1599); settings: touch response, stronger effect = higher value
# [4] = inhibitors of mitochondrial cytochrome c release, biochemical, purified mitochondria (AID 1603); settings: stronger effect = lower value;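 note: mouse liver mitochondria challenged with calcium chloride; signal normalized to the plate average as 100%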
# [5] = inhibitors of polyQ protein aggregation (AID 1604); settings: polyglutamine-induced protein aggregation inhibition assay; stronger effect = higher value; tested at 2.5 µM
# [6] = enhancers of glutamate uptake in motor neurons, MN-1 cell line (AID 1612); settings: MN-1 motor neuron cells, stronger effect = higher value;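 note: tested at 1 µM final; 0% = mean of DMSO vehicle wells on each plate; positive means more glutamate uptake than control and negative means less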
# [7] = suppressors of polyglutamine aggregation in yeast, 75Q-TubH (AID 1616); settings: S. cerevisiae 75Q-TubH polyglutamine aggregation suppression; stronger effect = higher value
# [8] = hESC survival regulators, cell-based (AID 493140; call rule not given here;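 note: cells exposed to compounds for four days before counting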); settings: human embryonic stem cell survival screen; stronger effect = higher value
# [9] = Cy5 fluorescence interference with SSB-bound oligo, artefact control for HCV NS3 helicase inhibitor project, biochemical, NIH Clinical Collection, E. coli SSB (AID 743268; call rule not given here)
# [10] = modulation of C. elegans fzo-1 (AID 1259413; call rule not given here;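 note: fzo-1 mutant C. elegans worms in liquid wells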); settings: C. elegans fzo-1 modulator screen, mean read-out; stronger effect = higher value
# [11] = viability rescue of complex I mutant cybrids, primary screen, cell-based, galactose medium, ATP luminescence (AID 1645843;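 active = z-score of at least 1.8 in each of two replicates, scored against plate mean and spread of sample wells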;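 note: positive z means more ATP and so rescue of galactose-driven cybrid death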); settings: complex I mutant cybrid cells, 72 h, stronger effect = higher value
# [12] = system: F380Y/beta1; assay: modulators of BK channel variants, profiling panel, selectivity assay, cell-based, U2OS BacMam, thallium flux, beta subunits (AID 1259406); settings: at 30 µM;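 note: initial slope of Thallos dye fluorescence rise after thallium is added; log ratio against the mean of 0.3% DMSO vehicle wells on the same plate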
# [13] = system: F380Y/beta4; assay: as above; settings: at 30 µM
# [14] = system: R275C; assay: as above; settings: at 30 µM
# [15] = system: R275C/beta1; assay: as above; settings: at 30 µM
# [16] = system: R275C/beta2Delta; assay: as above; settings: at 30 µM
# [17] = system: R275C/beta4; assay: as above; settings: at 30 µM
# [18] = system: R275C/Slo1WT/beta2; assay: as above; settings: at 30 µM
# [19] = system: Hepatitis C virus NS3 helicase; assay: HCV NS3 helicase inhibitors, primary screen, biochemical, fluorescence polarization, LOPAC1280 library (AID 687035; in the data active = inhibition above about 37%); settings: Purified HCV NS3 helicase, Cy5-dT15 ssDNA binding fluorescence polarization; stronger effect = higher value; concentration not given here
Structure (SMILES),inhibition [1],score [2],rescue above control [3],cytochrome c release ratio [4],inhibition of aggregation [5],glutamate uptake change [6],aggregation suppression score [7],survival [8],fluorescence ratio [9],mean signal [10],z-score [11],log fold change Tl+ flux [12],log fold change Tl+ flux [13],log fold change Tl+ flux [14],log fold change Tl+ flux [15],log fold change Tl+ flux [16],log fold change Tl+ flux [17],log fold change Tl+ flux [18],inhibition [19]
CO[C@@]1(NC(=O)Cc2cccs2)C(=O)N2C(C(=O)O)=C(COC(N)=O)CS[C@@H]21,10%,0.25,-4.75,0.94,27.8%,-21.4%,0.182,2.08 (inactive),1.06 (inactive),248 (inactive),-0.58 (inactive),-0.00712 (inactive),-0.02 (inactive),0.0592 (inactive),0.00671 (inactive),-0.0512 (inactive),0.0012 (inactive),0.00869 (inactive),
O=C1NC(=O)C(c2ccccc2)(c2ccccc2)N1,5.01%,1.42,6.5,0.9,62.8%,-8.41%,1.74,,1.01 (inactive),250 (inactive),0.08 (inactive) and 1.09 (inactive) and 0.395 (inactive),0.0354 (inactive),0.0289 (inactive),-0.00405 (inactive),-0.0211 (inactive),0.0126 (inactive),-0.0221 (inactive),0.0271 (inactive),1% (inactive)
CC(=O)CCCCn1c(=O)c2c(ncn2C)n(C)c1=O,49.3%,1.37,-11.6,0.83,60.9%,-0.27%,1.44,14.1 (inactive),1.01 (inactive),250 (inactive),0.465 (inactive) and 0.86 (inactive) and 0.55 (inactive),-0.00172 (inactive),0.0281 (inactive),-0.0458 (inactive),-0.0218 (inactive),0.00216 (inactive),-0.0339 (inactive),-0.000483 (inactive),-4% (inactive)
c1ccc2c(c1)CCCC2C1=NCCN1 (stereo not drawn),-4.42%,1.43,7.66,0.63,56.8%,6.14%,1.06,6 (inactive),0.97 (inactive),221 (inactive),0.18 (inactive) and 0.17 (inactive),0.041 (inactive),0.00535 (inactive),-0.00319 (inactive),-0.00185 (inactive),-0.0361 (inactive),0.0129 (inactive),0.0141 (inactive),-3% (inactive)
CN(C)CCCN1c2ccccc2Sc2ccc(Cl)cc21,1.97%,0.97,0,1.17,35.3%,11.9%,1.25,3.17 (inactive),1.03 (inactive),252 (inactive),-1.52 (inactive) and -1.29 (inactive) and -1.43 (inactive),-0.176 (active),0.171 (active),-0.0248 (inactive),0.272 (active),0.103 (active),0.154 (active),-0.0668 (inactive),-2% (inactive)
